HTR5A ag ctr – HTR5A agonism, opioid heterodimer counter-screen | P47898 | HTR5A agonist assay, luminescence, cell-based | activation, % at 9.3 µM | 340,000 tested, 0.61% active | AID 504692; in the data active = activation mostly above about 9.5%, no sharp cut-off; inactive = mostly below about 7.6%;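 note: 0% = cells with vehicle only and 100% = reference agonist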
OPRM1-OPRD1 ag – agonists of human mu-delta opioid receptor heterodimerization | activation, % at 9.3 µM | cells, OPRM1-OPRD1 heterodimerization, luminescence | 340,000 tested, 0.3% active; in the data active = activation above about 18%;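 note: 0% = vehicle-treated cells and 100% = reference agonist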
Target sequence (P35372 whole entry, looked up): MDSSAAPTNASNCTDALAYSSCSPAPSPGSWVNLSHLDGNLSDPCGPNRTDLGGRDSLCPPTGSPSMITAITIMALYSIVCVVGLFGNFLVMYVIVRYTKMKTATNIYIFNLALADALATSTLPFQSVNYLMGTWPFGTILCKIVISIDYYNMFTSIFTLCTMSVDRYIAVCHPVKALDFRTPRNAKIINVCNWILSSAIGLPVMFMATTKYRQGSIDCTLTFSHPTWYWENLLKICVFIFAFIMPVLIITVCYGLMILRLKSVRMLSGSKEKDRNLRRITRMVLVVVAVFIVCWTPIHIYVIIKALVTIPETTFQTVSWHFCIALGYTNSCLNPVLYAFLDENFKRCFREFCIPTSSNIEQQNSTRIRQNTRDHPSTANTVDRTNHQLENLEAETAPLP
Target sequence (P41143 whole entry, looked up): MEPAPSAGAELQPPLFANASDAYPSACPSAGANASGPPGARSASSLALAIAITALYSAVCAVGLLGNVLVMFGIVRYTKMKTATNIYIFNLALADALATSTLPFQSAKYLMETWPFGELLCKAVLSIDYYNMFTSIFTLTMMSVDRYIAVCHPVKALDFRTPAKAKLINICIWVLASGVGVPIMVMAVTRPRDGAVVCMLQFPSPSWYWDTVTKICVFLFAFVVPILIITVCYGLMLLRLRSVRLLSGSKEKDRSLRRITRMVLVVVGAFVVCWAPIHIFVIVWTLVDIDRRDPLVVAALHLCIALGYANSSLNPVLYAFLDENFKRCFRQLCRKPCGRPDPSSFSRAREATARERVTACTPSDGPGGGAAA
HTR5A inv ctr – inverse agonist of human HTR5A in OPRM1-OPRD1 counter-screen. P47898. HTR5A cell line, luminescence, inverse agonism. inhibition, % at 9.3 µM. 340,000 tested, 0.083% active; in the data active = inhibition mostly above about 23%, no sharp cut-off; inactive = mostly below about 18%;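 note: 0% = cells with DMSO and 100% = no-cell wells with DMSO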
OPRM1-OPRD1 inv – inverse agonist of human OPRM1-OPRD1 heterodimerization | inhibition, % at 9.3 µM | cell-based MOR-DOR heterodimer luminescence, inverse agonism | 340,000 tested, 0.21% active; in the data active = inhibition above about 22%, passing the limit was not always enough;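 note: 0% = cells with DMSO and 100% = wells without cells with DMSO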
Starred values were filed as active, the others as inactive; i = inactive; + = active, no number. Shown are actives, neighbours in structure and some others; about 1.1% of the full set was active somewhere.

SMILES	HTR5A ag ctr	OPRM1-OPRD1 ag	HTR5A inv ctr	OPRM1-OPRD1 inv
COc1ccccc1C(=O)N/C(=C\c1cn(C)c2ccccc12)C(=O)N1CCOCC1	11*	-3	16	14
COc1ccc(C2Nc3ccccc3C(=O)N2Cc2ccco2)cc1CN1C(=O)c2ccccc2C1=O (centres undefined)	2	0	-17	1
CSc1ccc(S(=O)(=O)NCC(=O)OCC(=O)N2CCCC2=O)cc1[N+](=O)[O-]	9	1	-34	-8
Cc1ccc(S(=O)(=O)Nc2ccccc2-c2ccccc2NS(=O)(=O)c2ccc(C)cc2)cc1	5	-2	-11	9
COc1cccc(N2CCN(C(=S)NCc3ccco3)CC2)c1	13*	-2	-25	9
CCOC(=O)C1CCN(c2ccc([N+](=O)[O-])cc2)CC1	13*	-3	-1	14
CSc1ccccc1NC(=O)N1CCCC(C(=O)c2ccc3c(c2)OCO3)C1 (centres undefined)	1	-2	1	9
CN(C)CCCN(C(=O)COc1ccccc1)c1nc2ccc(F)cc2s1	-2	1	6	-7
Cc1cccc(OCC(=O)NCC(=O)N/N=C/c2ccccc2)c1	10*	1	-27	-8
Cc1ccccc1-n1c(SCC(=O)NCC2CCCO2)nc2c([nH]c3ccccc32)c1=O (centres undefined)	-16	-10	52*	54*
COc1ccc(C(=O)N/N=C\c2ccc(OC)c(COc3ccccc3Br)c2)c(OC)c1	10*	3	-20	-21
Cc1ccc(NS(=O)(=O)Cc2ccccc2)cc1Cl	0	5	0	-23
CCN(C(=O)COC(=O)CNS(=O)(=O)c1ccc(SC)c([N+](=O)[O-])c1)C1CCCCC1	0	1	0	-6
COc1cccc(-n2c(=S)sc3c(=O)n(-c4ccccc4OC)c(=S)[nH]c32)c1	8.9*	0	-25	-2
O=C(CCl)N=c1sccn1Cc1ccc(Cl)cc1Cl	53*	77*	-4	-384
COc1ccc(CC(=O)Nc2nc3ccccc3[nH]2)cc1	8	-2	-25	11
CC(NC(=O)CN1C(=O)NC2(CCCC2)C1=O)c1ccc(Cl)cc1Cl (centres undefined)	1	-2	-3	10
O=[N+]([O-])c1ccccc1N(S(=O)(=O)c1ccccc1)S(=O)(=O)c1ccccc1	-3	-2	9	10
O=C(NCc1ccc(Cl)cc1)C1CCCN(c2ncnc3c2nc2n3CCCCC2)C1 (centres undefined)	13*	-2	18	12
COc1ccc(CC(=O)Nc2ccc(-c3nc4cc(C)ccc4o3)c(O)c2)cc1OC	14*	1	5	-3
CCCN1C(=O)c2ccc(C(=O)Nc3ccccc3C(=O)O)cc2C1=O	1	0	-2	0
OC(CNCC1COc2ccccc2O1)COc1ccc(Cl)cc1 (centres undefined)	9.6*	6	-35	-28
O=c1c2c(n3nnnc3n1-c1ccccc1)-c1ccccc1CC21CCCC1	10	0	-16	-1
COc1cccc(C(=O)/C=C/c2ccc(OCC#N)c(OC)c2)c1	-4	-3	-11	16
Cc1cc(C(=O)Nc2ccccc2)oc(=O)c1	-3	-1	7	4
SMILES	HTR5A ag ctr	OPRM1-OPRD1 ag	HTR5A inv ctr	OPRM1-OPRD1 inv
COc1cccc(OCC(=O)N2CCCc3ccccc32)c1	10*	-1	-28	5
Cc1ccc(NC2CCCN(C(=O)CSc3ccccn3)C2)cc1C (centres undefined)	3	-2	9	11
COc1ccc2c3c(ccc2c1)C(=O)/C(=C/O)CC3	22*	25*	-86	-120
CC(C)C[C@H]1C(=O)N2CCC[C@H]2[C@]2(O)O[C@](NC(=O)C3C=C4c5cccc6[nH]c(Br)c(c56)C[C@H]4N(C)C3)(C(C)C)C(=O)N12 (some centres undefined)	8	4	-30	-24
COc1cc2c(cc1OC)CN(C(=O)C1CCCN(C(=O)c3ccc(Cl)cc3)C1)CC2 (centres undefined)	3	-2	-7	9
COc1cc(NC(=O)c2cccc(NC3=NC4CS(=O)(=O)CC4S3)c2)cc(OC)c1OC (centres undefined)	1	-2	-9	11
COc1cc(OC)cc(C(=O)N2CCN(Cc3ccc4c(c3)OCO4)CC2)c1	-2	-3	5	15
CC(=O)Nc1sc2c(c1C(c1cccs1)N1CCOCC1)CCCC2 (centres undefined)	13*	-1	-5	3
CCOC(=O)c1cnn(-c2ccccc2)c1NC(=O)CN1CCOCC1	13*	1	-15	-5
Cc1ccc(/C=N\NC(=O)c2cc(OCC(F)(F)F)ccc2OCC(F)(F)F)cc1	15*	28*	-48	-128
C[C@]1(CO)CCC[C@@]2(C)C1CC[C@@H](CO)[C@@H]2CCc1ccoc1 (some centres undefined)	9.8*	0	-38	-1
COc1cc(/C=C2\N=C3CCCCCN3C2=O)ccc1O	3	-1	-3	7
Cc1ccc(Cl)cc1N1CCN(C(=O)c2noc(C(C)C)c2[N+](=O)[O-])CC1	42*	52*	-172	-276
Cc1nc2ccc(NS(=O)(=O)c3cccc([N+](=O)[O-])c3)cc2s1	9.0*	1	-37	-3
Cc1cc(C)c2c(=O)[nH]c(SCC(=O)c3ccc(F)c(C)c3)nc2n1	-2	-3	5	16
Cc1cccc(-c2cc(C(=O)Nc3ccncc3)c3ccccc3n2)c1	12*	21*	-43	-118
CCc1ccc(S(=O)(=O)/N=C2/C=C(Sc3ncn[nH]3)C(=O)c3ccccc32)cc1	4	30*	17	-143
Cc1ccc(S(=O)(=O)Nc2nc(C)c(C(=O)N/N=C/c3ccccc3)s2)cc1	13*	-2	-9	9
O=S(=O)(N/N=C\c1ccccc1O)c1ccc(Cl)cc1	3	-2	-9	8
CCCNC(=O)C(Cc1ccc(Cl)cc1)NC(=O)c1ccc(-c2ccccc2)cc1 (centres undefined)	1	10	-3	-55
COc1ccc2c(c1)[nH]c1c(=O)n(N)cnc12	0	0	-22	2
COc1ccc(NC(=O)c2sc(NC(=O)COc3ccccc3)nc2C)cc1	0	-1	-37	8
COc1ccc(CC(NC(=O)c2ccccc2)C(=O)NCC(=O)O)cc1 (centres undefined)	6	-1	8	5
COc1ccc2[nH]c3c(=O)n4c(nc3c2c1)SCC4	0	0	1	3
O=S(=O)(Nc1cc(F)ccc1F)c1cccc2nonc12	2	-2	9	12
SMILES	HTR5A ag ctr	OPRM1-OPRD1 ag	HTR5A inv ctr	OPRM1-OPRD1 inv
CCn1c(=O)cc(OCC(=O)NCCc2cccc(C)c2)c2ccccc21	12*	-1	-32	5
Cc1ccc(N=Cc2cc(Cc3ccccc3Cl)cc([N+](=O)[O-])c2O)c(O)c1	12*	11	-12	-77
Cc1ccc(N(CC(=O)NCC2CCCO2)C(=O)CCC(=O)Nc2nccs2)cc1 (centres undefined)	11	-1	-28	5
S=C(NNc1ccnc2cc(Cl)ccc12)Nc1ccccc1Cl	2	5	-29	-23
COc1ccc(-c2cn(-c3ccc(C)c(Cl)c3)c(=S)[nH]2)cc1OC	12*	5	-43	-23
CCOc1ccc(Nc2nc(N)nc(CCl)n2)cc1	90*	68*	-166	-343
Cc1cccc(OC(C)C(=O)Nc2ccc(N3CCCCC3)cc2)c1 (centres undefined)	2	4	-7	-21
